Source: PubChem
Only some compounds are listed: those with a hit (about 19% of all), similar ones and a draw of the others.
IL1B secr inh – inhibitors of inflammasome signaling (IL-1 beta secretion); actives 4.7% (n = 360,000); THP-1 LPS/ATP IL-1B secretion, AlphaLISA, 16 h; active compounds read low; activity change, % at 57.5 µM; AID 743279; in the data active = activity change below about -50%; inconclusive = mostly about -30% to -49%
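THP-1 cells pretreated 1 hr with compounds (up to 57.5 uM final), then stimulated with LPS (250 ng/mL final) plus ATP (1.25 mM final); secreted IL-1B measured by AlphaLISA after 16 hr, decreased signal indicating inhibition.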
TDP1 cell CPT – growth inhibition of DT40 Tdp1-/-;hTDP1 cells with camptothecin (screen for TDP1 inhibitors). chicken DT40 Tdp1-/-;hTDP1 cells + 20 nM CPT, ATP luminescence, 48 h. actives 12% (n = 420,000). Potency, µM (highest dose often 46.2 µM), inactives show at the highest dose activity change, negative = growth inhibition, usual class: inhibitors; note: potency is the fitted concentration of half-maximal effect; nearly all actives have a fitted effect of over 55% in size
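Cell growth measured by CellTiter-Glo luminescence after a minimum 48 h, 37 C compound exposure with 20 nM CPT in Tdp1-knockout DT40 cells stably expressing hTDP1, seeded 400/well; qHTS titration format.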
TDP1 cell noCPT – qHTS for Inhibitors of human tyrosyl-DNA phosphodiesterase 1 (TDP1): qHTS in cells in absence of CPT | DT40 Tdp1-/- hTDP1 cells, no CPT, ATP luminescence, 48 h | Potency, µM (doses to about 46.2 µM), for inactives: top-dose activity change, negative = growth inhibition, usual class: inhibitors | actives 15% (n = 420,000); note: potency is the fitted concentration of half-maximal effect; nearly all actives have a fitted effect of over 55% in size
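Luminescent ATP content (CellTiter-Glo) served as the growth readout. Knockout chicken DT40 cells expressing human TDP1 were exposed to compounds without camptothecin for a minimum 48 hr at 37 °C.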
HT1080NT lethal – kills 2HG-producing HT-1080-NT fibrosarcoma cells; HT-1080-NT fibrosarcoma viability, CellTiter-Glo ATP luminescence, 48 h; Potency, µM (highest dose often 46.1 µM), inactives show at the top dose activity, negative = less viability, hits mostly cytotoxic; actives 1.6% (n = 360,000); AID 686970;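 note: NT is the 2HG producing partner of a matched IDH1 knockdown line; potency is the fitted concentration of half-maximal effect; 0% = DMSO-treated cells and -100% = media-only wells without cells; nearly all actives have a fitted effect of over 55% in size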
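Read-out is CellTiter-Glo luminescence after 10 minutes at room temperature, following 48 hours' compound treatment of HT-1080-NT cells (750 cells/well, RPMI, 5% FBS, 37 degrees C).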
HT1080 IDH1KD tx – HT-1080 IDH1 knockdown cell toxicity (counter line). HT-1080 IDH1 knockdown viability, ATP luminescence, 48 h. Potency, µM (titrated, usually from 46.1 µM), for the others: at the highest dose activity, negative = toxicity, actives largely listed as cytotoxic. actives 2% (n = 360,000). AID 686971;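 note: potency is the fitted concentration of half-maximal effect; 0% = DMSO wells and -100% = cell-free medium wells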
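Cytotoxicity counter-line: IDH1KD HT-1080, 48 h, CellTiter-Glo. Curves classed by r2, magnitude and activity.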
Numbers without * were called inactive; ? = inconclusive; . = no result shown; ! = repeats disagree; [ ] = another dose, or the depositor's remark. Unless noted, calls come from the whole dose curve; as a rule, active = well fitted curve in the direction sought with a large enough effect; inconclusive = small, poorly fitted or top-dose-only effect, or another doubt; inactive = no such curve, though single readings can be large; an effect the other way counts as inactive or inconclusive. Unless noted, % is set by controls: 0 for no effect and ±100 for the full control effect.

SMILES | IL1B secr inh | TDP1 cell CPT | TDP1 cell noCPT | HT1080NT lethal | HT1080 IDH1KD tx
COc1ccc(NC2(C#N)CCCCC2)cc1 | 1 | 1% | 11% | -4% | 0%
COc1cccc(C2=CC(c3cc(Br)ccc3F)n3nnnc3N2)c1 (centres undefined) | . | 1.3µM* | 1.3µM* | . | .
CC1(C)CC2CC(C)(CN2c2ncnc3ccccc23)C1 (centres undefined) | -82* | 8.2µM* | 9.2µM* | ? | ?
Cc1ccc(S(=O)(=O)N2CCCC(C(=O)N3CCC4(CC3)OCCO4)C2)cc1 (centres undefined) | 59 | ? | ? | 1%[9.24 µM] | -18%
CC(C)NCC(O)c1ccc([N+](=O)[O-])cc1 (centres undefined) | . | 1% | -11% | . | .
O=C(CSc1oc(-c2ccccc2)nc1S(=O)(=O)c1ccc(Cl)cc1)Nc1ccc(F)cc1 | . | 10µM* | ? | . | .
COC(=O)C1=C(c2ccc(OCc3ccccc3)cc2)C[C@@H]2CC[C@H]1N2C(=O)NCc1ccccc1C(F)(F)F | -3 | 16µM* | 12µM* | -4% | 1%
Cc1ccc(C)c(S(=O)(=O)Nc2ccc3c(c2)CCCN3C(=O)c2cccs2)c1 | . | 16µM* | 18µM* | . | .
O=C(N/N=C/c1c(O)n(Cc2ccco2)c(=O)[nH]c1=O)c1ccccc1O | 5 | 4% | -1% | 17% | 13%
CCOC(=O)[C@]12Cc3c(cc(OC)c(OC)c3OC)[C@H]1N(CCC(=O)OC)C(=O)c1ccccc12 | -116* | 18µM* | 16µM* | ? | ?
COC(=O)c1ccc(COC(=O)c2nn(C)c(=O)c3ccccc23)cc1 | 19 | ? | ? | 5% | 4%
CN1C(=O)C(C)(C2=CCCCC2)C(=O)NC1=S (centres undefined) | 13 | 14% | -1% | 6% | 11%
Cn1cccc1/C=C1/C(=O)NC(=O)N(Cc2ccc(F)cc2)C1=O | 43 | 12µM* | 9.2µM* | ? | -16%
COc1ccc(C(=O)N2Cc3cnnn3-c3ccccc3C2C#N)cc1 (centres undefined) | 0 | -12% | -14% | 16% | 12%
O=c1[nH]c2ccccc2n1C1CCN(C(c2cc3ccccc3o2)c2nnnn2Cc2ccccc2)CC1 (centres undefined) | ? | 10µM* | 9.2µM* | 10µM* | 8.2µM*
COc1ccccc1-n1c(-c2ccccc2Br)nc2ccccc2c1=O | 1 | 23µM* | 18µM* | -21% | -2%
CC(=O)Nc1nc(CCl)cs1 | 4 | ? | -26% | -8% | -1%
CNc1ccc(C(=O)CC(O)CCC(C)C2OC(=O)CC(O)CC(=O)CC(O)CC(O)CC(O)CC(O)CC3(O)CC(O)C(C(=O)OC)C(CC(O[C@@H]4O[C@H](C)[C@@H](O)[C@H](N)[C@@H]4O)/C=C/C=C/C=C/C=C/C=C/C=C/C=C/C2C)O3)cc1 (some centres undefined) | . | 3% | -24% | . | .
O=C1Nc2ccccc2/C1=C/c1cnc[nH]1 | -25 | ? | 18µM* | -7% | ?
O=C(NCC1=C(c2ccc3ccccc3c2)C[C@@H]2CC[C@H]1N2Cc1ccco1)c1ccc([N+](=O)[O-])cc1 | -71* | ? | 16µM* | -20% | ?
CC(C)Oc1ccc(CNC(=O)C2CCCN(S(=O)(=O)c3ccc4c(ccn4C)c3)C2)cc1 (centres undefined) | . | 21µM* | 21µM* | . | .
CC(C)c1ccc(NC(=O)c2ccc(F)c(S(=O)(=O)N3CCc4ccccc4C3)c2)cc1 | . | 4.6µM* | 5.2µM* | . | .
O=C(c1ccc(C(F)(F)F)cc1)C1CCCN(C2CCSCC2)C1 (centres undefined) | -9 | ? | ? | -16% | -19%
CCOc1ccccc1N1C(=O)NC(=O)/C(=C/c2ccc3c4c(cccc24)CC3)C1=O | -89* | ? | ? | -10% | -8%
N=c1sccn1Cc1ccccc1F | 4 | 2% | -12% | 8% | 2%
